Reference: PubChem BioAssay AID1619 (SRMLSC, 2009)
Among all 220,000 compounds or so, about 830 (0.38%) were called active.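 The calls were made as follows: active = compound inhibiting the enzyme by more than half at any dose during confirmatory dose-response retesting; inconclusive = strong single-dose inhibitors picked by rank but not retested; inactive = the rest.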 Only a sample is shown. Measured potencies and affinities stand elsewhere.

What follows are compounds tested against Leucine aminopeptidase (Plasmodium falciparum (isolate 3D7)) (UniProt Q8IL11) (assay: P. falciparum M17LAP inhibitors, primary screen, biochemical, fluorogenic H-Leu-NHMec substrate, 1536-well (AID 1619;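 also: plate controls were full reaction with DMSO carrier for no effect and no enzyme background for full effect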)). Conditions: recombinant M17LAP, H-Leu-NHMec fluorogenic kinetic assay; at 30 µM; hits give high values.
Sequence of Leucine aminopeptidase (Plasmodium falciparum (isolate 3D7)) (Q8IL11 whole entry, looked up): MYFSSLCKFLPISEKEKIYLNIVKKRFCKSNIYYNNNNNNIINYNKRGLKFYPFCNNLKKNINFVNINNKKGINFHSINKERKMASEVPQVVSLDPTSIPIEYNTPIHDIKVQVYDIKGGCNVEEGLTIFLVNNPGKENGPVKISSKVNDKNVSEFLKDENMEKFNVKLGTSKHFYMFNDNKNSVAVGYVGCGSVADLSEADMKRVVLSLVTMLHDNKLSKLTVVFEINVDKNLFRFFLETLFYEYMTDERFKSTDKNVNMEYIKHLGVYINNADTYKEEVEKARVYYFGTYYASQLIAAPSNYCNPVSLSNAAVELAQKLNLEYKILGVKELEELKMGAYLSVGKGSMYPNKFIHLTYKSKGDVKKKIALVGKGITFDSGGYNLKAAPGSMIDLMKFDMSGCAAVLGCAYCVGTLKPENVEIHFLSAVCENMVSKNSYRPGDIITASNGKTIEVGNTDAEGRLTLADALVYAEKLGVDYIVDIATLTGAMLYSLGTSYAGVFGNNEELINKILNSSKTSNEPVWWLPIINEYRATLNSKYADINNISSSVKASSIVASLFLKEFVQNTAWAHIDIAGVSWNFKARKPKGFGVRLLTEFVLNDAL

inhibition, inactive:
CCOC(=O)c1sc(NC(=S)NC(=O)C2CCCC2)cc1C -3.81%
O=C(O)C1CCCN(S(=O)(=O)c2ccc(Br)s2)C1 (stereo unspecified) -0.9%
O=C(O)/C=C/c1cn(Cc2ccccc2)nc1-c1ccccc1 22.2%
Cc1ccc(-c2nn(Cc3ccccc3)cc2/C=C/C(=O)O)cc1 38.8%
O=C(O)/C=C/C(=O)Nc1ccc(Oc2ccccc2)cc1 -0.33%
O=C(O)/C=C\C(=O)Nc1ccc(Oc2ccccc2)cc1 15%
CCS(=O)(=O)N1CCC(C(=O)NCc2ccc(OC)cc2)CC1 5.05%
O=C(O)CSc1nc(-c2ccccc2)nc2c1oc1ccccc12 28.6%
NC(=O)C1CCN(c2nc(-c3ccccc3)nc3c2oc2ccccc23)CC1 -0.35%
CCC(C)[C@H](Nc1nc(-c2ccccc2)nc2c1oc1ccccc12)C(=O)O (stereo partly specified) 51.5%
Cc1nc(SCC(=O)O)c2oc3ccccc3c2n1 1.07%
CCc1nc(N[C@H](C(=O)O)C(C)C)c2oc3ccccc3c2n1 3.02%
CCOC(=O)C1CCN(c2nc(-c3ccccc3)nc3c2oc2ccccc23)CC1 41.7%
COc1ccc(N=C2NC(=O)/C(=C/C=C/c3ccccc3)S2)cc1 3.51%
CCc1ccc(C2CC(c3ccc(Cl)cc3)n3nc(N)nc3N2)cc1 (stereo unspecified) -1.74%
CCC(CC)Nc1ccc(C(CC(N)=O)NC(=O)Cc2ccc(Br)cc2)cc1[N+](=O)[O-] (stereo unspecified) -4.54%
CN(C)c1ccnc2sc(C(=O)NCc3ccccc3)c(N)c12 -4.21%
Cc1ccc(NC(=O)CCC(=O)OCC(=O)c2ccc(Oc3ccc([N+](=O)[O-])cc3)cc2)c(C)c1 13.8%
Cc1cccc(C)c1NC(=O)CSc1nnc(NC(=O)c2ccccc2C(=O)O)s1 19.1%
O=C(CSc1nnc(NC(=O)c2ccco2)s1)Nc1ccc(F)cc1 -1.02%
CC(C)c1nnc(NC(=O)CSc2nnc(NC(=O)c3c(F)cccc3F)s2)s1 2.85%
COc1ccc(NC(=O)CSc2nnc(NC(=O)c3ccco3)s2)cc1 22.5%
C=CCn1cnc2sc(C(=O)Nc3ccccc3OC)c(C)c2c1=O 7.04%
Clc1ccc(-c2cc(COc3ccc4ccccc4c3)no2)cc1 -2.54%
COc1ccc(C(=O)CSc2nc(N)nc(SC)c2C#N)cc1 -5.8%
CCN1C(=O)/C(=C\c2ccc(-c3ccc([N+](=O)[O-])cc3OC)o2)SC1=Nc1cccc(C(=O)O)c1 28.7%
CN1C(=O)/C(=C/c2ccco2)SC1=Nc1ccc(N2CCOCC2)cc1 -4.86%
CCOC(=O)c1sc(-c2ccccn2)nc1C 10.5%
C/C(O)=C(\C#N)c1nc2ccccc2[nH]1 1.5%
CCN(CC)S(=O)(=O)c1ccc(Cl)c(NC(=O)CCCCl)c1 8.77%
NC(=O)C1CCN(C(=O)c2ccc(CS(=O)(=O)c3c(Cl)cccc3Cl)o2)CC1 1.58%
CCCCn1c(N)c(Br)c(=O)[nH]c1=O 10%
COc1ccc(OC)c(/C=N/NC(=O)CC2C(=O)NN=C2C)c1 (stereo unspecified) -164%
CCOc1cccc(/C=N/NC(=O)CC2C(=O)NN=C2C)c1O (stereo unspecified) 3.72%
COc1cc(OC)c(OC)cc1/C=N/NC(=O)CC1C(=O)NN=C1C (stereo unspecified) 53.3%
COc1cc(/C=N/NC(=O)CC2C(=O)NN=C2C)ccc1O (stereo unspecified) 10.4%
CCCn1c(C2CC(=O)N(c3ccc(C)cc3)C2)nc2ccccc21 (stereo unspecified) 4.53%
O=C(Nc1cccc(F)c1)/C(=C\c1cccnc1)NC(=O)c1cccs1 7.11%
CC1=C(C#N)C(=O)NC(=O)/C1=C\c1ccc(-c2cc(C)c(C)cc2[N+](=O)[O-])o1 24.2%
CC1=C(C#N)C(=O)NC(=O)/C1=C/c1ccc(-c2ccc(S(N)(=O)=O)cc2)o1 35.6%
CC(=O)c1c(O)cc(=O)n(-c2ccccc2)c1-c1ccc(Cl)cc1 -10.1%
CC(=O)c1c(O)cc(=O)n(-c2ccccc2)c1-c1ccc(C)cc1 0.53%
Cc1cccc(Nc2nnc(SCC(=O)c3ccc(Br)s3)s2)c1C 23%
CN(C(=O)CSc1nnc(-c2ccc(Cl)cc2)n1CC1CCCO1)C1CCS(=O)(=O)C1 (stereo unspecified) -0.82%
Cc1cc(C)n2nc(SCc3ccccc3)nc2n1 -5.69%
Nc1nc2nc(-c3ccc(OCc4ccccc4)cc3)cc(C(F)(F)F)n2n1 -1.91%
COc1ccc(CNc2ncccn2)cc1OC -2.62%
CSc1nc2nc(C)cc(-c3ccccc3)n2n1 -6.85%
Cc1nc2nc(COc3ccccc3)nn2c(C)c1Cl -4.07%
CSc1nc2nc(-c3ccccc3)cc(C(F)(F)F)n2n1 -8.74%
COc1ccc(CNc2nc3nc(C)cc(C)n3n2)cc1OC 4.62%
COc1cc(C)nc2nc(SCc3ccccc3)nn12 -4.54%
COC(=O)c1c(NC(=O)Cn2cnc([N+](=O)[O-])n2)sc2c1CCC(C)C2 (stereo unspecified) 1.07%
O=C(NC1CCN(Cc2ccccc2)CC1)C1CCN(c2nnc(-n3cccc3)s2)CC1 -1.52%
Nc1cc(C(F)(F)F)ccc1Nc1ccccc1 -4.7%
CCCCOC(=O)Nc1ccccc1C(=O)N1CCCC1 10.4%
CCOC(=O)C(C(=O)NCC1CCCO1)C1CCCCC1 (stereo unspecified) 5.23%
CCOC(=O)C1(O)CSc2nc3sc(C(=O)O)c(C)c3c(=O)n21 (stereo unspecified) -2.76%
COc1ccc(-c2noc(CN(C)Cc3ccc(C)o3)n2)cc1 1.39%
COc1cc([N+](=O)[O-])ccc1NC(=O)CN1CCN(C(=O)c2ccco2)CC1 17.7%
COc1cc2c(C(=O)N3CCN(c4cccc(Cl)c4)CC3)cn(CC(C)C)c(=O)c2cc1OC -4.76%
